For 13 compounds, Potency results are on record in PubChem BioAssay (NCATS).

Inconclusive results are not listed. Entries that show only a call come without a potency. Activity calls are given as the source filed them. The call rests on the fitted dose curve; in most records, active means well fitted cell-killing curve with a large enough effect; inconclusive means small, poorly fitted or top-dose-only effect, or effect the other way; inactive means flat fitted curve, though single readings scatter.
Potency means the concentration at half of the fitted maximal effect.

This assay concerns Tov112D. Description: Primary qHTS to identify gynecologic anti-cancer compounds using libraries of approved drugs and bioactive compounds (AID 1345084). Further: nearly all actives have a fitted effect of over 55% in size. Particulars: Gynecologic cancer cell panel viability, ATPlite luminescence, 48 h; series mostly up to 57.5 µM. The method in brief: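 Cells, 1,000 per well, plated 16 h, then exposed 48 h at 37 C to compounds. Viability by ATPlite luminescence after 15 min at room temperature.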
A general note: qHTS replaces the single test concentration by a dilution series.
Consider `N#Cc1ccc(Nc2nc(-c3ccc(O)cc3O)cs2)cc1C(F)(F)F`, for which the Potency is 7.94 µM (active).
`COc1cc2ncnc(Nc3ccc(F)c(Cl)c3)c2cc1O`: the Potency result is “inactive”.
On to `COC1CC(O[C@H]2CC[C@]3(C)C4CC[C@]5(C)C(C6=CC(=O)OC6)=CCC56OC46CC[C@@H]3C2)OC(C)C1O[C@@H]1O[C@H](CO[C@@H]2O[C@H](CO)[C@@H](O)[C@H](O)[C@H]2O)[C@@H](O)[C@H](O)[C@H]1O` (stereo partly drawn), for which the Potency was 2 µM (active).
As for `C#CCOc1ccc2c(c1)c(-c1ccc(C(C)C)cc1)nc(=O)n2C(C)C`, the Potency entry was “inactive”.
The same measure for `Cc1cn(CCN2CCN(c3ccccc3-c3cc(C#N)cc(C(=O)NCCCN4CCCC4)c3)CC2)c2ccccc12`: “inactive”.
For `CCCc1cc2c(N3CCN(C4=NCC(C)(C)S4)CC3)ncnc2s1`, the Potency entry is “inactive”.
The same measure for `CCNC1(C(N)=O)CN(c2nc(C)nc3c(-c4ccc(Cl)cc4)c(-c4ccccc4Cl)nn23)C1`: “inactive”; for `CCC(C)CNCC(=O)N1CCc2sccc2C1COc1cccc(C)c1` (stereo not drawn): “inactive”; for `C#Cc1cccc(Nc2nc3cc(C(=O)O)ccc3c3cncnc23)c1`: “inactive”.
As for `Cn1nc(-c2ccc(C(F)(F)F)cc2)nc2c(=O)n(C)c(=O)nc1-2`, the Potency is 7.94 µM (active).
The same measure for `Cn1ncc(Cl)c1-c1cc(C(=O)N[C@H](CN)Cc2ccc(F)c(F)c2)sc1Cl`: “inactive”; for `O=C1COC2(CCN(S(=O)(=O)c3ccc(-c4ccc5cccnc5c4)cc3)CC2)CN1C1CC1`: “inactive”.
Consider `O=C(NCCN1CCOCC1)c1cc2c(Oc3ccc(NC(=O)C4(C(=O)Nc5ccc(F)cc5)CC4)cc3)ccnc2[nH]1`, for which the Potency result was “inactive”.
